Screening data (PubChem BioAssay)
Only some compounds are listed: those with a hit (about 7.5% of all), similar ones and a draw of the others.
ELG1 genotox: induces genotoxicity in HEK293T cells with luciferase-tagged ELG1 | HEK293T ELG1-luciferase reporter, luminescence, 16 h | Potency, µM (doses to about 46 µM), hits mostly activators | 330,000 compounds, 1.3% hits | AID 504466; note: nearly all actives have a fitted effect of over 60% in size
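Screening used a luciferase reporter fused to human ELG1 in HEK293T cells. Luminescence was read on a CCD plate imager after 16 hr exposure and 30 min ONE-Glo incubation.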
SMN2 splice enh: enhancers of SMN2 splice variant expression | HEK293 SMN2-luciferase splicing reporter, luminescence, 30-36 h | AID 1458 | 210,000 compounds, 2.8% hits | Potency, µM (series often up to 46.1 µM), actives largely listed as activators; note: nearly all actives have a fitted effect of over 55% in size
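HEK293 cells carry an SMN2 […]–luciferase reporter in which exon 7 inclusion puts luciferase in frame. Cells were plated 10-12 h before compound addition, then incubated 30-36 h at 37C. ONE-Glo luminescence was read; sodium butyrate at 4.5 mM final served as control.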
NPC1 promoter act: activates the NPC1 promoter | Huh7 NPC1 promoter luciferase reporter, 24 h | Potency, µM (titrated, usually from 9.22 µM), hits mostly activators | 320,000 compounds, 2.4% hits | AID 485313; note: nearly all actives have a fitted effect of over 60% in size
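NPC1 promoter–luciferase Huh7 cells; 24 h compound; luminescence.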
FLuc modulator: inhibits or activates purified firefly luciferase, miR-21 counter-screen; 360,000 compounds, 6.9% hits; Potency, µM (doses to about 57.5 µM), hits mostly inhibitors; purified FLuc, Km substrates, luminescence inhibition; note: nearly all actives have a fitted effect of over 55% in size
Target sequence (P08659 whole entry, looked up): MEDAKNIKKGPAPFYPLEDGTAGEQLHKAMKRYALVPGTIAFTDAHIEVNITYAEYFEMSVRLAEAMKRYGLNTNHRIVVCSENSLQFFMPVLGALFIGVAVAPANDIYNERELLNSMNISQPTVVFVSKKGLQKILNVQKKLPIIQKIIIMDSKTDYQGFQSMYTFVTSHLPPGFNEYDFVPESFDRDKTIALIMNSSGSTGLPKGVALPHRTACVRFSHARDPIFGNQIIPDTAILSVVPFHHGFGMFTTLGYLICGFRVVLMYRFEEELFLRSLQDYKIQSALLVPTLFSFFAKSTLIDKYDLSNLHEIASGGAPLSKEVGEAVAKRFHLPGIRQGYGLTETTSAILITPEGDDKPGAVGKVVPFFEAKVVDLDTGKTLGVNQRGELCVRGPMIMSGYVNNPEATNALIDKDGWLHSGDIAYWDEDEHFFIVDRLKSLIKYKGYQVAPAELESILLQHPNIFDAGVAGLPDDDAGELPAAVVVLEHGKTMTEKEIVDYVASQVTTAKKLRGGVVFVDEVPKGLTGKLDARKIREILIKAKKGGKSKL
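Biochemical qHTS of compounds, final roughly 60 µM downward over six points, against 10 nM purified firefly luciferase using Km concentrations of substrates (10 uM D-luciferin, 10 uM ATP) in Tris acetate pH 7.5 buffer; luminescence output.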
Rab9 promoter act: activators of Rab9 promoter; Huh7 Rab9 promoter-luciferase reporter, luminescence, 24 h; Potency, µM (series often up to 9.22 µM), most hits filed as activators; 320,000 compounds, 2.8% hits; AID 485297; note: nearly all actives have a fitted effect of over 60% in size
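Steps: seed 1500 Huh7 Rab9-luc cells per well, rest 2 h at 37 °C; add compound in DMSO; incubate 24 h; add luciferase reagent, 10 min ambient; read luminescence.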
Luc counter: Kinase-Glo luciferase inhibition (counter-screen) | Potency, µM (series often up to 38.3 µM), hits mostly inhibitors | AID 1379 | 200,000 compounds, 0.28% hits | Kinase-Glo luciferase, ATP luminescence, 8 min; note: nearly all actives have a fitted effect of over 60% in size
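Kinase-Glo luciferase light output from ATP and luciferin was measured with 10 uM ATP, within the enzyme's linear range. Buffer: 50 mM imidazole pH 7.2, 50 mM KCl, 7 mM MgCl2, 0.01% Tween 20, 0.05% BSA; luminescence read after 8 min at ambient temperature.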
A number is an active result; [ ] = another dose, or the depositor's remark. Calls come from the whole dose curve; as a rule, active = well fitted curve in the direction sought with a large enough effect; inconclusive = small, poorly fitted or top-dose-only effect, or another doubt; inactive = no such curve, though single readings can be large; an effect the other way counts as inactive or inconclusive.

Screening COC(=O)CSc1nnc(SCc2ccc(Cl)cc2)s1 returned ELG1 genotox inactive, SMN2 splice enh inactive, NPC1 promoter act inactive, FLuc modulator 16.9µM, Rab9 promoter act inactive and Luc counter inactive.
For Cc1nnc(NC(=O)CCC(=O)N2CCN(S(=O)(=O)c3cc([N+](=O)[O-])ccc3C)CC2)s1 the results were ELG1 genotox inactive.
CNc1ncnc(Sc2ccc(Cl)cc2)c1[N+](=O)[O-] was read as ELG1 genotox inactive, NPC1 promoter act inactive, FLuc modulator inactive and Rab9 promoter act inactive.
Screening CCCCOC(=O)c1ccc(NC(=O)c2cc(=O)c3ccccc3o2)cc1 returned SMN2 splice enh inactive and FLuc modulator inactive.
`O=[N+]([O-])c1cc(-c2ccc(C(=S)N3CCOCC3)o2)ccc1Cl` gave ELG1 genotox inactive, SMN2 splice enh inactive, NPC1 promoter act inactive, FLuc modulator 15µM, Rab9 promoter act inactive and Luc counter inactive.
For O=C(NC1CCN(C(=S)Nc2ccccc2)CC1)C1CCCCC1 the results were ELG1 genotox inactive, NPC1 promoter act inactive, FLuc modulator inactive and Rab9 promoter act inactive.
For CCOc1ccc(NC(=O)c2sc3ccccc3c2Cl)cc1 the results were SMN2 splice enh inactive and FLuc modulator inactive.
CCN1C(=O)C(=O)N(CC(=O)Nc2cccc(C(F)(F)F)c2)C1=O was read as ELG1 genotox inactive.
Screening COc1ccc(C)cc1Nc1nc2c(S(=O)(=O)c3cccc(Cl)c3)nnn2c2ccsc12 returned FLuc modulator inactive.
CN(C)c1ccc(C(=O)OCC(=O)NC2CCCCCC2)cc1 was read as ELG1 genotox inactive, SMN2 splice enh inactive, NPC1 promoter act inactive, FLuc modulator inactive, Rab9 promoter act inactive and Luc counter inactive.
For COc1ccc(C2(c3ccc(OC)cc3)NC(=O)N(CC(=O)N3CCOCC3)C2=O)cc1 the results were ELG1 genotox inactive, NPC1 promoter act inactive, FLuc modulator inactive and Rab9 promoter act inactive.
For COc1ccc(/C=C/C2=Nc3ccccc3NC(C)(C)C2)cc1OC the results were ELG1 genotox inactive, NPC1 promoter act inactive, FLuc modulator 6µM and Rab9 promoter act inconclusive.
`O=C(NCCCN1CCOCC1)c1sc2cc(F)ccc2c1Cl` gave ELG1 genotox inactive, SMN2 splice enh inactive, NPC1 promoter act inactive, FLuc modulator inconclusive, Rab9 promoter act inconclusive and Luc counter inactive.
Screening Cc1ccc(Nc2nc(-c3cccnc3)cs2)cc1Cl returned ELG1 genotox 21µM, NPC1 promoter act inactive, FLuc modulator 4.8µM and Rab9 promoter act inconclusive.
Cc1cccc(-c2c3c(=O)n(C)c(=O)n(C)c3cn2-c2cc(N)c(Cl)cc2Cl)c1 was read as SMN2 splice enh inactive and FLuc modulator inactive.
CCn1nnc(NC(=O)c2cc3ccccc3o2)n1 was read as ELG1 genotox 15µM, SMN2 splice enh 32µM, NPC1 promoter act inconclusive, FLuc modulator 15µM, Rab9 promoter act inconclusive and Luc counter inactive.
Cc1nn2cc(-c3ccc(OC(C)C)cc3)nc2s1 was read as SMN2 splice enh inactive and FLuc modulator 1.3µM.
`Cc1c(C(=O)Nc2ccc3c(c2)OCO3)oc2ccccc12` gave ELG1 genotox 2.6µM, NPC1 promoter act 2µM, FLuc modulator 1.9µM and Rab9 promoter act 2.2µM.
Clc1nc2ccccc2nc1Cl was read as SMN2 splice enh inactive.
For Cc1cccc(-n2ncc3c(N4CCCc5ccccc54)ncnc32)c1 the results were ELG1 genotox 2.3µM, SMN2 splice enh 13µM, NPC1 promoter act 2.8µM, FLuc modulator 5.4µM, Rab9 promoter act 2µM and Luc counter inactive.
COC(=O)C1=NN(C(=O)c2ccc(Cl)cc2)C(O)(c2ccccc2)C1 (configuration not stated) was read as ELG1 genotox inactive, SMN2 splice enh inactive, NPC1 promoter act inactive, FLuc modulator 21µM, Rab9 promoter act inactive and Luc counter inactive.
Screening S=C(Nc1ccccc1)Nc1ccc(OCc2ccccc2)cc1 returned ELG1 genotox inactive, SMN2 splice enh inactive, NPC1 promoter act inactive, FLuc modulator inactive, Rab9 promoter act inactive and Luc counter inactive.
Screening COc1ccc(NC(=O)C(C)n2nc(-c3ccc(C)c(C)c3)ccc2=O)cc1OC (configuration not stated) returned FLuc modulator inactive.
`O=C(O)C(=O)/C(=C\c1cccc(Cl)c1)c1ccc2ccccc2n1` gave ELG1 genotox inconclusive, SMN2 splice enh 11.2µM, NPC1 promoter act inactive, FLuc modulator inconclusive, Rab9 promoter act inactive and Luc counter inactive.
`Cc1ccc(-c2n[nH]c(Cc3ccccc3)n2)cc1` gave ELG1 genotox inconclusive, NPC1 promoter act 2.82µM, FLuc modulator 19µM and Rab9 promoter act 2.51µM.
For COC(=O)[C@H](Cc1ccccc1)NC(=O)c1cc(COc2c(F)cccc2F)on1 the results were ELG1 genotox inconclusive, NPC1 promoter act inconclusive, FLuc modulator 19µM and Rab9 promoter act inconclusive.
For CCOc1ccc(C(=O)/C=C/c2ccc(SC)cc2)cc1 the results were ELG1 genotox inactive, SMN2 splice enh inactive, NPC1 promoter act inactive, FLuc modulator 5.4µM, Rab9 promoter act inactive and Luc counter inactive.
For COc1cccc(/C=N/NC(=S)Nc2cccc(C(=O)O)c2)c1 the results were ELG1 genotox inactive, SMN2 splice enh 14.1µM, NPC1 promoter act 2µM, FLuc modulator 1.69µM, Rab9 promoter act 3.16µM and Luc counter inactive.
CCCN(C(=O)/C=C/c1ccc(S(=O)(=O)N(CC)CC)cc1)C1CCS(=O)(=O)C1 (configuration not stated) was read as ELG1 genotox inactive.
For Cc1nn2c(=O)cc(COC(=O)c3ccccc3NC(=O)C(C)Oc3ccccc3)nc2s1 (configuration not stated) the results were FLuc modulator inactive.
For COc1ccc(-c2csc(Nc3ncccc3C)n2)cc1OC the results were ELG1 genotox inactive, SMN2 splice enh inconclusive, NPC1 promoter act inconclusive, FLuc modulator inactive[2.3 µM], Rab9 promoter act inconclusive and Luc counter inactive.
Screening CC1=C(C(=O)OC2CCCC(C)C2)C(c2ccccc2)NC(=O)N1 (configuration not stated) returned ELG1 genotox inactive, NPC1 promoter act inactive, FLuc modulator inactive and Rab9 promoter act 1µM.
`CC(C)N=C1NN=C(c2ccc(F)cc2)CS1` gave ELG1 genotox inactive, SMN2 splice enh 14µM, NPC1 promoter act 0.56µM, FLuc modulator 9.5µM, Rab9 promoter act 0.5µM and Luc counter 10µM.
`CCN(c1ccc(Cl)cc1)S(=O)(=O)c1nnc(NC(=O)c2ccccc2C)s1` gave FLuc modulator inactive.
